# Measured values from the supplement of paper PMC8975748.
# Structures can show the parent of a compound that is named as a salt.
# Tested on: Saccharomyces cerevisiae BY4741 SeMeCo community
# Test: z-score of subpopulation abundance vs DMSO median, subpopulation auxotrophic for LUM; higher = larger share of this subpopulation than in DMSO controls
# Conditions: 10 µM; 24 h; SM minimal medium; subpopulation (auxotrophy): LUM
# Experimental: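 Fluorescent four-plasmid SeMeCo (self-establishing metabolically cooperating S. cerevisiae BY4741 community; plasmids pH-mRuby2, pL-mWasabi, pU-eCFP, pM-TagRFP657) was grown 24 h in minimal SM medium with each Selleck FDA-approved drug at 10 µM in 384-well plates. Cells were fixed and imaged by high-content confocal microscopy. For each auxotrophic subpopulation (and the prototroph), a z-score gives the deviation from the DMSO vehicle-control population median.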
row,Compound,z-score of subpopulation abundance
1,N[C@@H]1C[C@H]1c1ccccc1 [Tranylcypromine (2-PCPA) HCl],-0.84
2,CNC1CC(N)C(O)C(OC2OC(CO)C(O)C3OC4(OC(C(N)CO)C(O)C(O)C4O)OC23)C1O (stereo not given) [Hygromycin B],-0.17
3,CCC1=C[C@H]2CN3CCc4c([nH]c5ccccc45)[C@](C(=O)OC)(C2)[C@H]13 [Catharanthine],-0.3
4,C[N+]12CCC(CC1)C(OC(=O)C(O)(c1ccccc1)c1ccccc1)C2 (stereo not given) [Clidinium Bromide],-0.9
5,CC(C)(O)C(Cl)(Cl)Cl [Chlorobutanol],0.26
6,COc1ccc2c3c([nH]c2c1)C(C)=NCC3 [Harmaline],-4.96
7,Oc1cccc2cccnc12 [8-Hydroxyquinoline],-0.89
8,CC(C)=CCOc1c2occc2cc2ccc(=O)oc12 [Imperatorin],0.74
9,O=C(O[C@H]1C[N+]2(CCCOc3ccccc3)CCC1CC2)C(O)(c1cccs1)c1cccs1 [Aclidinium Bromide],-0.16
10,Cc1cc(C(C#N)c2ccc(Cl)cc2)c(Cl)cc1NC(=O)c1cc(I)cc(I)c1O (stereo not given) [Closantel],0.43
11,CN1[C@@H]2CC[C@H]1C[C@@H](OC(=O)[C@H](CO)c1ccccc1)C2 [Hyoscyamine],-0.43
12,CC[C@H]1[C@@H]2C[C@H]3[C@@H]4N(C)c5ccccc5[C@]45C[C@@H]([C@@H]2[C@H]5O)N3[C@@H]1O [Ajmaline],-0.35
13,CN(C)[C@@H]1C(=O)C(C(N)=O)=C(O)[C@@]2(O)C(=O)C3=C(O)c4c(O)cccc4[C@@](C)(O)[C@H]3C[C@@H]12 [Tetracycline HCl],-0.52
14,CC1(C)SC2C(N)C(=O)N2C1C(=O)O (stereo not given) [6-Aminopenicillanic acid],-0.93
15,CN(C)[C@@H]1C(=O)C(C(N)=O)=C(O)[C@@]2(O)C(=O)C3=C(O)c4c(O)cccc4[C@@](C)(O)[C@H]3[C@H](O)[C@@H]12 [Oxytetracycline Dihydrate],0.01
16,CC(=O)OCC1=C(C(=O)O)N2C(=O)C(N)C2SC1 (stereo not given) [7-Aminocephalosporanic acid],-0.51
17,CC[C@@H](C(N)=O)N1CCCC1=O [Levetiracetam],-0.55
18,CN1[C@@H]2CC[C@H]1C[C@@H](OC(=O)C(CO)c1ccccc1)C2 (stereo not given in full) [Atropine sulfate monohydrate],0.28
19,Oc1cc(Cl)ccc1Oc1ccc(Cl)cc1Cl [Triclosan],0.02
20,C[C@@H]1CC[C@H]2[C@@H](C)C(=O)O[C@@H]3O[C@@]4(C)CC[C@@H]1[C@]32OO4 [Artemisinin],-0.97

row,Compound,z-score of subpopulation abundance
1,O=C(O[C@H]1C[C@H]2CC[C@@H](C1)[N+]21CCCC1)C(O)(c1ccccc1)c1ccccc1 [Trospium chloride],-0.13
2,COc1ccc2[nH]cc(CCN)c2c1 [5-Methoxytryptamine],0.78
3,CN1C(=O)COc2c(C(=O)NC3CN4CCC3CC4)cc(Cl)cc21 (stereo not given) [Azasetron HCl],-0.38
4,Nc1nc(N)nc(NC2CC2)n1 [Cyromazine],0.89
5,CCOC(=O)Nc1ccc(NCc2ccc(F)cc2)cc1N [Retigabine 2HCl],-0.01
6,CN(C)[C@@H]1C(=O)C(C(N)=O)=C(O)[C@@]2(O)C(=O)C3=C(O)c4c(O)ccc(Cl)c4[C@@](C)(O)[C@H]3C[C@@H]12 [Chlortetracycline HCl],-0.67
7,C=CCN1C[C@H](C(=O)N(CCCN(C)C)C(=O)NCC)C[C@@H]2c3cccc4[nH]cc(c34)C[C@H]21 [Cabergoline],0.18
8,CN1c2ccccc2C(NCCCCCCC(=O)O)c2ccc(Cl)cc2S1(=O)=O (stereo not given) [Tianeptine sodium],0.15
9,Cc1cc(O)ccc1Cl [Chlorocresol],-0.61
10,COc1ccc2c(c1)[C@]13CCCC[C@@H]1[C@H](C2)N(C)CC3 [Dextromethorphan hydrobromide hydrate],-0.51
11,COC(=O)C1=CCCN(C)C1 [Arecoline HBr],0.07
12,CC[C@@]1(O)C(=O)OCc2c1cc1n(c2=O)Cc2cc3ccccc3nc2-1 [Camptothecin],-0.25
13,CC[C@H]1CN2CC[C@]3(C(=O)Nc4ccccc43)[C@@H]2C[C@@H]1/C(=C\OC)C(=O)OC [Rhynchophylline],-0.36
14,CN1[C@@H]2C[C@@H](OC(=O)[C@H](CO)c3ccccc3)C[C@H]1[C@@H]1O[C@@H]12 [Scopolamine HBr trihydrate],-0.33
15,Nc1ccncc1 [4-Aminopyridine],0.34
16,CCCCCCCCCCCCCCCC[n+]1ccccc1 [Cetylpyridinium Chloride],7.62
17,COc1ccc(C(CN(C)C)C2(O)CCCCC2)cc1 (stereo not given) [Venlafaxine HCl],1.02
18,COc1ccc(C=O)cc1 [p-Anisaldehyde],-0.69
19,CCN(C)C(=O)Oc1cccc([C@H](C)N(C)C)c1 [Rivastigmine],-0.27
20,CN[C@@H]1[C@@H](O)[C@@H](O[C@@H]2[C@@H](O)[C@H](O[C@H]3O[C@H](CN)CC[C@H]3N)[C@@H](N)C[C@H]2N)OC[C@]1(C)O.CN[C@@H]1[C@@H](O)[C@@H](O[C@@H]2[C@@H](O)[C@H](O[C@H]3O[C@H]([C@@H](C)N)CC[C@H]3N)[C@@H](N)C[C@H]2N)OC[C@]1(C)O.CN[C@@H]1[C@@H](O)[C@@H](O[C@@H]2[C@@H](O)[C@H](O[C@H]3O[C@H]([C@@H](C)NC)CC[C@H]3N)[C@@H](N)C[C@H]2N)OC[C@]1(C)O [Gentamicin Sulfate],-0.47
